Only some compounds are listed: those with a hit (about 9.3% of all), similar ones and a draw of the others.
NPC1 promoter act – qHTS Assay for NPC1 Promoter Activators. actives 2.4% (n = 320,000). Huh7 NPC1 promoter luciferase reporter, 24 h. Potency, µM (doses to about 9.22 µM), without a hit: top-dose activation, usual class: activators; further: % of control where 0% means no effect; nearly all actives have a fitted effect of over 60% in size
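NPC1 promoter–luciferase Huh7 cells; 24 h compound; luminescence.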
SMN2 splice enh – qHTS Assay for Enhancers of SMN2 Splice Variant Expression. HEK293 SMN2-luciferase splicing reporter, luminescence, 30-36 h. Potency, µM (doses to about 46.1 µM), for the others: top-dose activity change, positive = activation, hits mostly activators. actives 2.8% (n = 210,000); further: % of control where 0% means no effect; nearly all actives have a fitted effect of over 55% in size
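qHTS luciferase splicing reporter: luminescence rises when SMN2 exon 7 is included in transfected HEK293 cells. Compound exposure lasted 30-36 h at 37C, with 4.5 mM final sodium butyrate as control, followed by a ONE-Glo read.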
Rab9 promoter act – qHTS Assay for Rab9 Promoter Activators. Huh7 Rab9 promoter-luciferase reporter, luminescence, 24 h. Potency, µM (doses to about 9.22 µM), without a hit: top-dose activation, negative = inhibition, usual class: activators. actives 2.8% (n = 320,000). AID 485297, 2010; further: % of control where 0% means no effect; nearly all actives have a fitted effect of over 60% in size
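Luminescence read-out: Huh7 cells stably expressing Rab9-luciferase, treated 24 h with compound at 37 °C, then lysed with luciferase reagent for 10 min at ambient before reading.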
ELG1 DNA repair – qHTS screen for small molecules that inhibit ELG1-dependent DNA repair in human embryonic kidney (HEK293T) cells expressing luciferase-tagged ELG1; HEK293T ELG1-luciferase reporter, luminescence, 16 h; DNA damage induced by 5-fluorouridine; AID 504467, 2011; actives 2.3% (n = 330,000); Potency, µM (top dose mostly 46.1 µM), for the others: at the top dose activity change, negative = inhibition, actives largely listed as inhibitors; further: on the % scale 0 is the no-effect control and ±100 the full control effect; nearly all actives have a fitted effect of over 55% in size
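5-Fluorouridine DNA damage + compound/DMSO, 2,000 cells/well, 16 h, 37 °C/5% CO2. ONE-Glo, 30 min RT, luminescence. Readout = decrease in reporter signal.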
ELG1 genotoxic – qHTS screen for small molecules that induce genotoxicity in human embryonic kidney (HEK293T) cells expressing luciferase-tagged ELG1; HEK293T ELG1-luciferase reporter, luminescence, 16 h; Potency, µM (titrated, usually from 46 µM), for inactives: at the top dose activity change, positive = activation, usual class: activators; actives 1.3% (n = 330,000); AID 504466, 2011; further: % of control where 0% means no effect; nearly all actives have a fitted effect of over 60% in size
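Cells (2,000/well) expressing the ELG1-luciferase fusion are dosed by pin tool and kept 16 hr at 37 °C, 5% CO2. Signal comes from ONE-Glo luciferase reagent after 30 min at room temperature.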
FLuc modulator – qHTS profiling assay for firefly luciferase inhibitor/activator using purifed enzyme and Km concentrations of substrates (counterscreen for miR-21 project) | purified FLuc, Km substrates, luminescence inhibition | Potency, µM (series often up to 57.5 µM), inactives show at the top dose activity change, negative = inhibition, actives largely listed as inhibitors | actives 6.9% (n = 360,000) | AID 588342, 2011 | Luciferin 4-monooxygenase (Photinus pyralis), P08659;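 further: plate controls were vehicle for no effect and reference inhibitor for full effect; nearly all actives have a fitted effect of over 55% in size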
Target sequence (P08659 whole entry, looked up): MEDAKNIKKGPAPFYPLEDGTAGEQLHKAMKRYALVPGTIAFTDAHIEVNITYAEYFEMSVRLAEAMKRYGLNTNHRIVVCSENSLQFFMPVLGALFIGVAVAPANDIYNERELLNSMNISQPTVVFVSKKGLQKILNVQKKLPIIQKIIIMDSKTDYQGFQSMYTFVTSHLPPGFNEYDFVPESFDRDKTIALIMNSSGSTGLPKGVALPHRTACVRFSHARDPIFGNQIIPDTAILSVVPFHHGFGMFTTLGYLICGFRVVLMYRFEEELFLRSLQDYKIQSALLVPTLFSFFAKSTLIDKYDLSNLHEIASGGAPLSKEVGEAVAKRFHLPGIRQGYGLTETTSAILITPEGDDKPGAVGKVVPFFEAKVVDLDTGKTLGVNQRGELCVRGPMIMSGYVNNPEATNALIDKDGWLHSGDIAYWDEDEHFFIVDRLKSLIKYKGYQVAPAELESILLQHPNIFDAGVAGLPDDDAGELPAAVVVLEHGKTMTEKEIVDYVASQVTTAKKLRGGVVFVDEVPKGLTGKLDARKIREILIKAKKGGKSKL
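Purified P. pyralis luciferase (10nM final) with 10uM D-luciferin and 10uM ATP (Km levels) in 50mM Tris acetate pH 7.5, 10mM Mg acetate, 0.01% Tween-20, 0.05% BSA; qHTS 6-point titration, ~60 µM downward; luminescence read.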
Starred values were filed as active, the others as inactive; ? = inconclusive; . = no result shown; [ ] = remark or other dose. The call rests on the fitted dose curve; in most records, active means well fitted curve in the direction sought with a large enough effect; inconclusive means small, poorly fitted or top-dose-only effect, or another doubt; inactive means no such curve, though single readings can be large; an effect the other way counts as inactive or inconclusive. Potency means the concentration at half of the fitted maximal effect.

SMILES	NPC1 promoter act	SMN2 splice enh	Rab9 promoter act	ELG1 DNA repair	ELG1 genotoxic	FLuc modulator
Cn1c(C(=O)NCC2CCCO2)cc2oc3ccccc3c21 (stereo unspecified)	2.82µM*	6.1%	1.58µM*	?	?	13.5µM*
COc1ccc(O)c(/C=N/n2c(-c3ccco3)csc2=Nc2cccnc2)c1	-1.5%	-12.6%[1.84 µM]	2.3%	11.6%	2.4%	-1.5%
c1ccc(COc2ccc(OCCn3cncn3)cc2)cc1	2.51µM*	11.2µM*	3.16µM*	?	9.2µM*	9.53µM*
O=C(c1cnn2c(C(F)(F)F)cc(-c3ccccc3)nc12)N1CCCCC1c1cccnc1 (stereo unspecified)	-5.7%	-24.9%	-5.8%	?	-2.5%	-1.2%
Cc1ccc(-c2cc(C(=O)Nc3ccc(S(=O)(=O)Nc4ncccn4)cc3)c3ccccc3n2)cc1	-0.7%	16.6%	-5.8%	?	10.3%	6.75µM*
CCN(CC)C(=O)C1=C(C)Nc2nc3ccccc3n2C1c1ccccc1F (stereo unspecified)	.	-12.1%	.	.	.	-1.9%
COc1cc2c(cc1NC(=O)CSc1ccc(C)cc1)oc1ccccc12	-2.1%	-21.1%	-2.2%	?	-6.0%	0.9%
CCC/C(=N\NC(=O)c1ccc(OC)c(OC)c1)c1ccccc1	-7.0%	0.1%	0.8%	-29.5%	1.3%	-3.1%
COc1ccc(-c2cc(C(F)(F)F)nc(SCC(=O)N3CCOCC3)n2)cc1OC	0.8%	6.2%	0.0%	8.2µM*	-6.5%	3.3%
Cc1[nH]c2ccc(F)cc2c1CCN(Cc1ccncc1)C(=S)Nc1cccc(F)c1	-0.3%	-88.6%	-4.1%	?	-9.7%	5.6%
CC1CCCN(CCOc2ccc3ccccc3c2Br)C1 (stereo unspecified)	14.4%	-10.8%	21.8%	22.9%	13.8%	26.9µM*
Cc1nn(CC(=O)N2c3ccccc3NC(=O)C2(C)C)c(C)c1[N+](=O)[O-]	-4.8%	18.5%	0.2%	8.4%	-3.4%	-0.9%
CCOc1ccc(/C=C2\SC(=S)NC2=O)cc1OC	5.1%	.	0.3%	38.9%	11.8%	12µM*
Cn1nc([N+](=O)[O-])nc1Sc1nnc(-c2ccccc2)o1	-12.0%	-29.7%	-15.2%	?	-1.7%	8.0%
OCC1CCCN(C(=S)NCCc2ccccc2)C1 (stereo unspecified)	3.16µM*	?	?	?	?	16.9µM*
CCOc1cccc(/C=C/c2ccc3cccc(O)c3n2)c1OC	3.16µM*	.	11.7%[1.84 µM]	?	20.6µM*	4.78µM*
CSCCC1NC(=O)N(CC(=O)Nc2c(Cl)cc(Cl)cc2Cl)C1=O (stereo unspecified)	-1.1%	0.3%	2.4%	-0.1%	2.2%	-2.3%
CCOC(=O)N1CCN(C(=O)c2ccc3c(=O)n(CCc4ccccc4)c(=S)[nH]c3c2)CC1	0.7%	-11.2%	0.7%	-19.6%	0.5%	1.4%
COc1ccc(-c2csc(=NCCO)n2-c2ccccc2)cc1	18.0%	.	9.2%	?	12.6%	19µM*
COc1ccc(CN2CCCC(C(=O)N3CCCCC3)C2)c(OC)c1 (stereo unspecified)	5.4%	.	5.3%	-8.1%	-4.9%	-2.7%
O=C1CN=C(Nc2ccc(Cl)cc2)N1c1ccccc1	-6.2%	?	5.8%	0.1%	-0.6%	5.9%
COc1cccc2c1C(CO)N1C(C#N)C3CC(C(=O)O)C(C1C2)N3C (stereo unspecified)	-51.1%	.	-51.2%	0.326µM*	-5.7%	-1.3%
O=C(N/N=C/c1c(O)ccc2ccccc12)c1cccc(C(F)(F)F)c1	-16.3%	-106.3%	-29.3%	?	-7.6%	1.4%
COc1cc2c(cc1NCc1ccc3c(c1)OCO3)oc1ccccc12	25.7%	22.4µM*	-2.3%	?	14.7%	?
O=C(CCNC(=O)c1ccc([N+](=O)[O-])cc1)Nc1cc(Cl)ccc1N1CCOCC1	1.0%	.	0.7%	-25.2%	0.0%	6.1%
SMILES	NPC1 promoter act	SMN2 splice enh	Rab9 promoter act	ELG1 DNA repair	ELG1 genotoxic	FLuc modulator
CCOC(=O)c1nnc(-c2ccccc2)nc1Sc1ccccc1Cl	-1.7%	-14.4%	-2.9%	-0.3%	6.8%	3.1%
Cc1ccc(C(=O)O/N=C/C2=C(Cl)c3ccccc3CC2)cc1	-3.3%	-18.0%	1.1%	-6.7%	0.3%	23.9µM*
COc1cccc(C(=O)COc2cccc(NC(=O)c3ccco3)c2)c1	0.4%	.	-3.3%	2.9%	-1.7%	26.9µM*
c1cncc(-c2nc3cc4ccccc4cc3[nH]2)c1	?	3.98µM*	1.58µM*	?	?	0.601µM*
Cc1ccc(CNC(=O)CS(=O)(=O)c2cn(CC(=O)N3CCOCC3)c3ccccc23)cc1	5.2%	.	-0.2%	-29.9%	-0.3%	4.0%
O=C(COC(=O)c1cccs1)Nc1ccccc1C(F)(F)F	-0.5%	.	-2.1%	-7.7%	-5.7%	0.7%
Cc1ccc(-c2cc3nc(C)cc(C)n3n2)cc1	3.55µM*	12.6µM*	1.78µM*	?	5.17µM*	2.69µM*
CC(=O)Nc1nonc1NC(=O)c1ccc(C(C)(C)C)cc1	?	?	3.55µM*	?	19.2%	?
Cc1cccc(N2CCN(C(=O)C3CCN(S(=O)(=O)c4c(C)noc4C)CC3)CC2)c1C	0.1%	5.5%	-11.3%	13µM*	-1.7%	3.1%
COc1ccc2c(c1OC)C(=O)N(c1cccc(C)c1)C2	1.41µM*	14.1µM*	1.41µM*	?	2.06µM*	1.51µM*
CCC(O)(CC)C(=O)N/N=C/c1cc(Br)cc(Br)c1O	-7.7%	.	-4.0%	23.1µM*	5.9%	3.9%
Cc1nn(-c2ccc(Cl)cc2)c(=O)c2ccccc12	4.47µM*	12.6µM*	2.82µM*	?	?	16.9µM*
CSc1nc(O)c(N=Nc2ccc(F)cc2F)c(=O)[nH]1	?	.	25.9%[1.84 µM]	?	?	0.849µM*
CCc1ccc(OCC(=O)NNC(=O)CSc2ncnc3sc(C)c(C)c23)cc1	2.1%	-3.0%	3.4%	15.8%	0.1%	-2.0%
COc1cc(/C=C(/C#N)c2nc3ccccc3[nH]2)ccc1Oc1ncccc1[N+](=O)[O-]	1.4%	1.6%	6.6%	?	14.8%	-15.9%
CCc1ccc(C(=O)NNC(=O)CN2C(=O)NC3(CCCC3)C2=O)cc1	-4.3%	.	-0.5%	14.2%	5.0%	15.1µM*
C=CCN1C(=O)c2ccc(C(=O)NCCc3ccc(OC)c(OC)c3)cc2C1=O	0.3%	.	-2.0%	-0.1%	0.4%	-0.6%
COc1cccc(/C=C/C(=O)OCC(=O)Nc2ccc(Cl)c(S(=O)(=O)N(C)C)c2)c1	-0.5%	-1.4%	-5.4%	15.8%	0.3%	10.7µM*
c1cncc(-c2nc(NCC3COc4ccccc4O3)c3ccccc3n2)c1 (stereo unspecified)	-0.4%	-1.5%	0.7%	14.6µM*	-24.7%	4.1%

Bioassay records as filed in PubChem.
